Screening results: PubChem BioAssay, National Center for Advancing Translational Sciences (NCATS)
Sampled rows, rich in hits. Any-hit rate of the full collection: about 2.5%.
Cruzain Triton – inhibitors of Trypanosoma cruzi cruzain with detergent; P25779; purified cruzain, Z-FR-AMC fluorescence, 0.01% Triton; Potency, µM, actives largely listed as inhibitors; 200,000 compounds, 0.43% hits; AID 1478; note: nearly all actives have a fitted effect of over 40% in size
Target sequence (P25779 123-467 limits assumed): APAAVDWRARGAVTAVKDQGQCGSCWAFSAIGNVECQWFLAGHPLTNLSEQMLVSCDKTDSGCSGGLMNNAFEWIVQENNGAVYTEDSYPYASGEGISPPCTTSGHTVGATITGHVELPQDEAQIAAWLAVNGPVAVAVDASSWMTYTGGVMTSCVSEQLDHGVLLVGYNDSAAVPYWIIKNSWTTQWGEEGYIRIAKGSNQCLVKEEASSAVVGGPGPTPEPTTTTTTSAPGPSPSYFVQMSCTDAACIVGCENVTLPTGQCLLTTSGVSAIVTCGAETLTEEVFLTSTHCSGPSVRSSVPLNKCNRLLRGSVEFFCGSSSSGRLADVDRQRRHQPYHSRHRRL
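Steps: dispense cruzain (1.5 nM final) in acetate buffer pH 5.5 with DTT and 0.01% Triton X-100; pin-transfer compounds; incubate 15 min RT; add Z-FR-AMC (2 uM final); read fluorescence every 30 s, using the 60 s intensity change.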
Cruzain inh noDet – cruzain (T. cruzi) inhibition without detergent; P25779; 200,000 compounds, 2.3% hits; Potency, µM, hits mostly inhibitors; purified cruzain, Z-FR-AMC fluorescence, no detergent; AID 1476; note: nearly all actives have a fitted effect of over 40% in size
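Purified cruzain at 1.5 nM, pre-incubated 15 min with compound at room temperature in 100 mM sodium acetate pH 5.5, 5 mM DTT, 0.00005% Triton X-100. Reaction started with 2 uM Z-FR-AMC; AMC fluorescence increase over 60 s gives rate.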
Large screens that a line does not name were inactive. Calls come from the whole dose curve; as a rule, active = well fitted curve in the direction sought with a large enough effect; inconclusive = small, poorly fitted or top-dose-only effect, or another doubt; inactive = no such curve, though single readings can be large; an effect the other way counts as inactive or inconclusive.

CCOc1ccc(Nc2sc(C(=O)c3ccc4c(c3)OCO4)c(N)c2S(=O)(=O)c2ccc(C)cc2)cc1	Cruzain inh noDet 3.16µM
Cc1ccc(C)c(S(=O)(=O)NCC(c2ccco2)S(=O)(=O)c2ccc(F)cc2)c1 (configuration not stated)	none
Nc1ncc(S(=O)(=O)NCc2ccccc2F)cn1	none
O=C(Oc1ccc(N(Cc2cccs2)C2=NS(=O)(=O)c3ccccc32)cc1)c1ccccc1Cl	Cruzain inh noDet 10µM
CN(C)c1nc(N)nc(Nc2ccccc2C#N)n1	none
CC(=O)Nc1ccc(NC(=O)c2ccc3c(c2)CCN3S(=O)(=O)c2ccc(C)cc2)cc1	none
CC1(C)C(C=C(Cl)Cl)C1C(=O)Nc1ccc([N+](=O)[O-])cc1 (configuration not stated)	Cruzain Triton 13µM, Cruzain inh noDet 10µM
CCC(CC)C1=NN2C(=N)/C(=C\c3cc(C)n(-c4cccc(C)c4)c3C)C(=O)N=C2S1	Cruzain inh noDet 25µM
O=C(CN(c1cccc(C(F)(F)F)c1)S(=O)(=O)c1ccc(Cl)c([N+](=O)[O-])c1)NCc1ccccc1Cl	Cruzain inh noDet 25µM
Cc1ccc2nc(-c3ccc(NC(=O)COC(=O)c4ccco4)cc3)sc2c1	Cruzain inh noDet inconclusive
O=C(Nc1ccc(Cl)c(C(F)(F)F)c1)c1ccc2c(c1)CCN2S(=O)(=O)c1ccccc1	Cruzain inh noDet 25µM
CCc1nnc(NC(=O)c2ccc(COc3ccc(C)cc3)o2)s1	Cruzain inh noDet 25.1µM
Cc1nn(Cc2ccccc2Cl)c2sc(C(=O)NC(C)(C)C)cc12	none
O=C(O)[C@@H](c1ccccc1)N1Cc2ccccc2C1=O	Cruzain inh noDet 15.8µM
CCc1ccc2occ(CC(=O)Nc3c(C(=O)Nc4ccc(OC)cc4)oc4ccccc34)c2c1	none
CC(Oc1ccc(O)cc1)(P(=O)(O)O)P(=O)(O)O	none
CC(C)CCNC(=O)c1cc(-c2ccc(Br)s2)nc2ccccc12	Cruzain inh noDet 3.16µM
CC(=O)NC(=S)Nc1ccc(-c2nc3ccc(C)cc3s2)cc1	Cruzain inh noDet 6.3µM
Cc1ccc2nc(-c3ccc(NC(=O)COC(=O)c4ccc([N+](=O)[O-])o4)cc3)sc2c1	Cruzain inh noDet 16µM
NC(N)=NS(=O)(=O)c1ccc(NC(=S)NC(=O)c2sc3ccccc3c2Cl)cc1	Cruzain inh noDet 10µM
CCN(CC)c1sc(S(=O)(=O)c2ccccc2)nc1S(=O)(=O)c1ccc(C)cc1	none
O=C(CCc1nnc2n(Cc3ccccc3Cl)c(=O)c3ccccc3n12)Nc1ccc(F)c(F)c1	none
O=C(c1cc2sccc2n1Cc1ccccc1)N1CCc2ccccc21	Cruzain inh noDet inconclusive
Cc1cccc(N2CCN(C(=O)Cn3c(C)c4cnn(-c5ccccc5)c(=O)c4c3C)CC2)c1C	none
COc1cccc(/C=C/c2nc3ccccc3c(=O)n2-c2ccc(C)c(C)c2)c1OC	none
COc1cc(Nc2ncc3c(n2)CCN(Cc2cc(Br)cs2)C3)cc(OC)c1	Cruzain inh noDet 25µM
O=C(Nc1ccccc1C(=O)O)c1cccc(S(=O)(=O)N2CCCC2)c1	none
CN(CC(=O)Nc1ccc(OC(F)(F)F)cc1)S(=O)(=O)c1ccc2c(c1)CCC(=O)N2	none
CCc1ccc(OCC(=O)NCCN(C)C)c(Br)c1	none
CC(=O)c1cccc(NC(=O)CN2C(=O)CN(C)C(=O)c3ccccc32)c1	none
CN(C)C(=O)CSc1nnc([C@@H](N)Cc2ccccc2)o1	Cruzain Triton 20µM, Cruzain inh noDet 25.1µM
CCOC(=O)c1sc(NC(=O)CSc2nnnn2-c2ccc(C)cc2)c(C(=O)OCC)c1C	none
N#Cc1c(Cl)nc(Cl)c2c1CCN(Cc1ccccc1)C2	none
CCC(CC)C(=O)Nc1c(C(=O)N2CCN(c3ccccc3F)CC2)oc2ccccc12	Cruzain inh noDet inconclusive
Cc1ccc2nc(-c3ccc(NC(=O)COC(=O)c4ccc(Br)o4)cc3)sc2c1	Cruzain inh noDet 13µM
COc1ccc(-c2noc(N3CCC(C(=O)N4CCN(c5cccc(OC)c5)CC4)CC3)n2)cc1	none
COCCn1ccc2c(OCC(=O)Nc3cccc(OC)c3)cccc2c1=O	none
COc1cccc2c1Oc1nc(-c3ccccc3)nc(SCC(=O)N3CCCCC3)c1C2	none
Cc1ccc(C)c(NC(=O)C(NS(=O)(=O)c2ccc3c(c2)CCC(=O)N3)c2ccccc2)c1 (configuration not stated)	Cruzain inh noDet inconclusive
O=C(CN1C(=O)CCc2cc(S(=O)(=O)N3CCOCC3)ccc21)Nc1cccc(Cl)c1	none
CN1CCN(c2ncc3ncc(=O)n(CCc4ccccc4)c3n2)CC1	none
Cc1sc2ncnc(SCC(=O)c3ccc(Cl)s3)c2c1C	Cruzain inh noDet 10µM
COc1cccc(C(=O)Nc2ccc(-n3nncc3-c3ccccc3)cc2)c1	none
CCOc1ccccc1NC(=O)c1c(NCc2ccc(OC)c(OC)c2OC)sc2c1CCC(C)C2 (configuration not stated)	none
CCn1c(CN2CCCCC2)nc2cc(NC(=O)COc3ccc([N+](=O)[O-])cc3)ccc21	none
COc1cc(/C=N/NC(N)=S)cc(Br)c1OCc1ccccc1F	Cruzain Triton 0.562µM, Cruzain inh noDet 0.199µM
